# “And” between values parts separate entries of the source, which are not always exact repeats. Identical values can stand only once. Compounds without any hit were thinned out: in the full panel of roughly 83,000, 20% have a hit.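 Treatment: one concentration, 48 hours, 96-well format. Scoring: percent growth, with anything below 10 considered active.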 The source made the active and inactive calls.
# Tested on: COLO 205 colon
# Assay: NCI-60 one-dose screen, 48 h (100 = growth as untreated, 0 = no growth, -100 = all killed)
# Conditions: 10 µM
# Description: Cells are grown in 96 well plates and exposed to the test compound for 48 hours. Compounds are tested at a single concentration, which is 10^-5 M for most compounds. The reported endpoint is percent growth (GI% or GIPRCNT), where numbers from 0 - 100% represent growth inhibition, and numbers from -100% - 0 represent cell death. For example, a value of 40 represents 60% growth inhibition. A value of 0 means no net growth occurred over the course of the experiment. A value of -40 indicates 40% of cells at the beginning of the experiment died by the end of the experiment. A value of -100 means all cells are dead at the end of the experiment.
# NCI-60 Human Tumor Cell Lines Screen was performed using the standard one-dose NCI protocol, which is described in more detail at https://dtp.cancer.gov/discovery_development/nci-60/default.htm.
# Compounds with GIPRCNT values below 10 were considered active. Activity score was based on GIPRCNT using the following formula: […]
# Score is 0 for GIPRCNT values of 100 or above, 50 for GIPRCNT values of 0, and 100 for GIPRCNT values of -100.
row,Compound,growth
1,S=C(SSC(=S)N1CCCCC1)N1CCCCC1,110% (inactive)

# Same assay, conditions: 10 µM unless noted
row,Compound,growth
1,CC[C@@]1(O)C(=O)OCc2c1cc1n(c2=O)Cc2cc3ccccc3nc2-1,-38% (active)
2,CCCCCCCCCCCC1CCCC(C)N1 (stereo not given),-33% (active)
3,CCOC(=O)C(NC(=O)C(Cc1ccc(N(CCCl)CCCl)cc1)NC(C)=O)C(C)C (stereo not given),66.5% (inactive)
4,CCC1(O)CC(OC2CC(N(C)C)C(OC3CC4OC5CC(=O)C(C)OC5OC4C(C)O3)C(C)O2)c2c(cc3c(c2O)C(=O)c2c(O)ccc(O)c2C3=O)C1C(=O)OC (stereo not given),-52.1% (active)
5,Oc1cccc2cccnc12,65% (inactive) and 105% (inactive) and 102% (inactive)
6,Cc1ccc(C(=O)OC(C(=O)O)C(OC(=O)c2ccc(C)cc2)C(=O)O)cc1 (stereo not given) (tested in a mixture with another compound),48.9% (inactive)
7,C[C@H]1CCC/C=C/[C@@H]2C[C@H](O)C[C@H]2[C@H](O)/C=C/C(=O)O1,-75.4% (active)
8,COc1ccccc1/C=C(/C)[N+](=O)[O-],67.4% (inactive) and 106% (inactive)
9,COC1=C(C)C(=O)C2=C(C1=O)C(CO)N1C(C#N)C3CC4C(C1C2N1CCOC41)N3C (stereo not given),-74.5% (active)
10,C[C@]12CC[C@H](O)CC1=CC[C@@H]1[C@@H]2CC[C@]2(C)C(=O)CC[C@@H]12,93.4% (inactive)
11,COC1CC(CC2CCC(C)C(C(C)C(=O)O)O2)OC2(OC(C)(C3CCC(C)(C4OC(C5OC(O)(CO)C(C)CC5C)CC4C)O3)CC2C)C1C (stereo not given),-12% (active)
12,CC1=C(CO)C2=C(C)C3(CC3)[C@@](C)(O)C(=O)C2=C1,-40.1% (active)
13,CC[C@](O)(C(=O)O)c1cc2n(c(=O)c1CO)Cc1cc3ccccc3nc1-2,-20.7% (active)
14,CC1=C2C(=O)[C@H]3[C@@H](CC=C4C[C@@H](O)CC[C@@]43C)[C@@H]2CC[C@]12O[C@@H]1C[C@H](C)CN[C@H]1[C@H]2C,103% (inactive)
15,Oc1cc[c]([Hg][Cl])cc1,130% (inactive)
16,NCCc1ccc(OCc2ccccc2)c(OCc2ccccc2)c1,13.5% (inactive)
17,CCC(=O)OC1CCn2c1nc1c2C(=O)C(C)=C(N2CC2)C1=O (stereo not given),-74.3% (active)
18,CN1CCN(c2ccc([N+](=O)[O-])c3no[n+]([O-])c23)CC1,-83.3% (active)
19,CC[C@@]1(O)C[C@H](OC2CC(N(C)C)C(O)C(C)O2)c2c(O)c3c(c(O)c2[C@H]1OC1CC(N(C)C)C(O)C(C)O1)C(=O)c1cccc(O)c1C3=O (stereo not given in full),-20.5% (active)
20,O=C1c2ccccc2C(=O)C(Cl)C1Cl (stereo not given),-94.3% (active)
21,COc1cccc2c1cc([N+](=O)[O-])c1c(C(=O)O)cc3c(c12)OCO3,-25.3% (active) and -56.5% (active)
22,CC[n+]1c(-c2ccccc2)c2cc(N)ccc2c2ccc(N)cc21,-27.9% (active)
23,COc1ccc(OC)c(/C=C/[N+](=O)[O-])c1,-51.6% (active)
24,CC[C@@]1(O)C[C@H](OC2CC(N(C)C)C(OC3CC(O)C(OC4CCC(=O)C(C)O4)C(C)O3)C(C)O2)c2c(cc3c(c2O)C(=O)c2c(O)ccc(O)c2C3=O)[C@H]1C(=O)OC (stereo not given in full),11.1% (inactive)
25,CO[C@H](/C(C)=C/C=C/C(C)=C/c1coc(C)n1)[C@H](C)[C@H]1C[C@@H](O)[C@@]2(C)O[C@H]2/C=C/[C@@H](C)[C@@H]2C[C@@H](CC(=O)O2)C[C@H]2O[C@@H]2C(=O)O1,-28.7% (active)
26,Cc1c(N)nc([C@H](CC(N)=O)NC[C@H](N)C(N)=O)nc1C(=O)N[C@H](C(=O)N[C@H](C)[C@@H](O)[C@H](C)C(=O)N[C@H](C(=O)NCCc1nc(-c2nc(C(=O)NCCC[S+](C)C)cs2)cs1)[C@@H](C)O)C(OC1OC(CO)C(O)C(O)C1OC1OC(CO)C(O)C(OC(N)=O)C1O)c1cnc[nH]1 (stereo not given in full),87.7% [2.5 µM] (inactive)
27,CC(=O)O[C@H]1C[C@@H]2OC3C=C(C)CCC3(C)[C@@]1(C)[C@@]21CO1 (stereo not given in full),-61.6% (active) and -70.2% (active)
28,Cc1cc(N=Nc2ccccc2C)ccc1N,111% (inactive)

# Same assay, conditions: 100 µM
row,Compound,growth
1,S=C(SSC(=S)N1CCCCC1)N1CCCCC1,-69.1% (active)
